High-throughput results from PubChem BioAssay.
A selection: hits, their analogues and other compounds. The true share with any hit is near 2.6%.
MCL1 BIM primary = disrupts human MCL1 binding to BIM-BH3 peptide; Q07820; GST-MCL1 / FITC-Bim-BH3 fluorescence polarization; inhibition, % at 10.9 µM; 0.68% of 320,000 active;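 active means inhibition above the mean inhibition of all tested compounds plus 3 SD, set per campaign, cut at about 40% in these data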;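 further: higher means more loss of mP so more displacement of Bim peptide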
Target sequence (Q07820 whole entry, looked up): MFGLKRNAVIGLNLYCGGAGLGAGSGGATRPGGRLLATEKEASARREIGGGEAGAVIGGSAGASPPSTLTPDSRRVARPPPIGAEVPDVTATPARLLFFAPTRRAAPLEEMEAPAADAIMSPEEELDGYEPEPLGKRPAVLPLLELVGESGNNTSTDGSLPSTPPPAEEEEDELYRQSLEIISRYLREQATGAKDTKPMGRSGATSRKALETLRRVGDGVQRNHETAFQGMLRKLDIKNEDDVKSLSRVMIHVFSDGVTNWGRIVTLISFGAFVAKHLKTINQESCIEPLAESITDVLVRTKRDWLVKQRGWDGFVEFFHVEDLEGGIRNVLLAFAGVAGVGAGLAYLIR
14-3-3 Bad PPI = disrupts binding of bovine 14-3-3 zeta to phospho-Bad peptide; TR-FRET 14-3-3zeta/Dy647-pBad peptide displacement, 1 h; inhibition, % at 21.7 µM; 0.71% of 220,000 active; AID 781;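 active means inhibition above about 70%, limit read from the data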
Mcl1-Bid inh = Mcl-1/Bid interaction inhibition. AID 1021. Q07820. 0.97% of 220,000 active. inhibition, % at 21.7 µM. TR-FRET Mcl-1/Bid-Dy647 peptide binding, 1536-well;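 active means compounds that cut the binding signal by more than half at the single screening dose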;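 further: His-tagged Mcl-1 with europium anti-His antibody binding Bid BH3 peptide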
eIF4E-4G inh = inhibitors of eIF4E and eIF4G interaction in translation initiation | TR-FRET eIF4E-eIF4GI(517-606) binding, 2 h | 0.37% of 220,000 active | inhibition, % at 21.7 µM | P63073+Q04637;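 active means inhibition above about 30%, limit read from the data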
Mcl1 Noxa PPI = disrupts binding of human Mcl-1 to Noxa peptide; Q07820; TR-FRET Mcl-1/Noxa peptide binding, 2 h; inhibition, % at 21.7 µM; 1.5% of 220,000 active; AID 1022;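 active means compounds that cut the protein-peptide binding signal by more than 50% relative to plate controls in a single-dose test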;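 further: His-tagged Mcl-1 with rhodamine Noxa BH3 peptide and terbium anti-His antibody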
Mcl-1 Bim block = human Bim-Mcl-1 interaction inhibition; Q07820; 0.1% of 190,000 active; Bead-based flow cytometry, Bim peptide-Mcl-1 binding; inhibition, % at 10 µM; AID 1009; in the data active means inhibition above about 40%
Bcl-xL conf = Bcl-xL (human) inhibition, MCL1 counter-screen confirmation | shares compounds with MCL1 BIM primary | inhibition, % at 10.9 µM | 54% of 1,700 active | GST-Bcl-xL / FITC-Bim BH3 peptide FP binding;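 active means inhibition above a cutoff equal to the mean inhibition of all tested compounds plus 3 SD, cut at about 30% in these data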
Target sequence (Q07817 whole entry, looked up): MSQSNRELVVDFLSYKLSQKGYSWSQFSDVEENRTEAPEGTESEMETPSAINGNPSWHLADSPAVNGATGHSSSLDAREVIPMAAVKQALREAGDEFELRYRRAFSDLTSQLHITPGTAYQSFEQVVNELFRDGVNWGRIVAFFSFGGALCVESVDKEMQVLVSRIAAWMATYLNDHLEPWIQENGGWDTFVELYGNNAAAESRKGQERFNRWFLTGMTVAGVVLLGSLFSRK
MCL1 inh confirm = confirmation of human MCL1 and BIM-BH3 interaction inhibitors; shares compounds with MCL1 BIM primary; GST-MCL1 / FITC-Bim-BH3 fluorescence polarization; inhibition, % at 10.9 µM; 61% of 1,700 active; AID 2168;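 active means inhibition above the average of all tested compounds plus 3 SD, cut at about 40% in these data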
Of the large screens only hits and unclear results are named; the others gave an inactive call (follow-up assays come after a bar, where shown); ! = not confirmed by another sample.

COc1cc(OC)c(NC(=O)c2ccccc2F)cc1Cl	none
Cc1ccc(CNC(=O)CN(C)C2=NS(=O)(=O)c3ccccc32)cc1	none (no result: 14-3-3 Bad PPI, Mcl1-Bid inh, eIF4E-4G inh, Mcl1 Noxa PPI, Mcl-1 Bim block)
O=C1N=c2ccccc2=C1c1sc(=S)n(NC(=O)c2ccccc2)c1O	none (no result: Mcl-1 Bim block)
COCCNC(=O)c1onc(CSc2ccc(F)c(F)c2)c1C(=O)NCCOC	none (no result: 14-3-3 Bad PPI, Mcl1-Bid inh, eIF4E-4G inh, Mcl1 Noxa PPI, Mcl-1 Bim block)
O=C(O)c1ccc(N=NN2CCCCCC2)cc1	none
COc1ccc(NC(=O)/C(=C/c2cccs2)NC(=O)c2ccco2)cc1	none (no result: Mcl-1 Bim block)
Cc1ccc(C)c(C(C)NC(=O)CC#N)c1 (configuration not stated)	MCL1 BIM primary 42 | Bcl-xL conf inactive | MCL1 inh confirm inactive
COC(=O)c1ccc(CN(c2ccc(C(=O)O)c(O)c2)S(=O)(=O)c2ccc(Cl)c([N+](=O)[O-])c2)cc1	none (no result: 14-3-3 Bad PPI, Mcl1-Bid inh, eIF4E-4G inh, Mcl1 Noxa PPI, Mcl-1 Bim block)
CC(C)c1[nH]nc2c1C1(CCN(Cc3ccccc3)CC1)C(C#N)=C(N)O2	MCL1 BIM primary 114 | Bcl-xL conf inactive | MCL1 inh confirm inactive
CC(/C=C1\SC(=S)N(c2ccc(C(=O)O)cc2)C1=O)=C\c1ccccc1	MCL1 BIM primary 48.3, Mcl1 Noxa PPI 84.0 (no result: Mcl-1 Bim block) | Bcl-xL conf inactive | MCL1 inh confirm inactive
COCCCn1c(=O)/c(=C\c2ccccc2OC(F)F)s/c1=C(/C#N)C(=O)N1CCOCC1	MCL1 BIM primary active | Bcl-xL conf inactive | MCL1 inh confirm inactive
CC1(C(=O)NNC(=O)c2ccc(=O)oc2)CC1Br (configuration not stated)	MCL1 BIM primary 57.6 (no result: Mcl-1 Bim block) | Bcl-xL conf 40.6 | MCL1 inh confirm 51.6
COC/C=C/C1=CC2=CC(=O)C(C)(OC(=O)c3cnc4ccccc4n3)C(=O)C2=CO1 (configuration not stated)	MCL1 BIM primary 96 (no result: 14-3-3 Bad PPI, Mcl1-Bid inh, eIF4E-4G inh, Mcl1 Noxa PPI, Mcl-1 Bim block) | Bcl-xL conf inactive | MCL1 inh confirm 56
Cc1cc[n+](-c2[nH]c(=O)sc2/C=N/NC([S-])=Nc2ccccc2)cc1C	MCL1 BIM primary 163.4 | Bcl-xL conf 103.6 | MCL1 inh confirm 148.9
CCCCNc1c(N)n(CCCC)c(=O)[nH]c1=O	MCL1 BIM primary 52 | Bcl-xL conf 56 | MCL1 inh confirm 79
COc1cc2c3nnc(-c4ccc(F)cc4)c-3cn(Cc3ccc(F)cc3)c2cc1OC	MCL1 BIM primary 57.5 | Bcl-xL conf 84.2 | MCL1 inh confirm 83.2
CCc1oc2ccccc2c1C(=O)c1cc(Br)c(O)c(Br)c1	MCL1 BIM primary 62.3, Mcl1-Bid inh 51.8! | Bcl-xL conf inactive | MCL1 inh confirm inactive
CCN1CCc2c(sc(N)c2C(N)=O)C1	MCL1 BIM primary 64 | Bcl-xL conf inactive | MCL1 inh confirm inactive
COc1ccccc1OCC(=O)NNC(=O)Nc1ccc(Cl)cc1	none
Cc1cccc(N(CC(N)=O)C2SC(=O)N(c3ccccc3)C2=O)c1 (configuration not stated)	none
Cc1ccccc1C1C(C#N)=C2NC(=O)c3c(sc4c3CCCCC4)N2C2=C1C(=O)CC(C)(C)C2 (configuration not stated)	none
CC(OC(=O)c1cc(=O)[nH]c2ccccc12)C(=O)c1ccccc1 (configuration not stated)	MCL1 BIM primary 143.1 | Bcl-xL conf inactive | MCL1 inh confirm inactive
Cc1ccccc1NC(C)C(=O)N/N=C/c1c[nH]c2ccccc12 (configuration not stated)	none
CC(C)C(=O)Nc1ccnc(-c2cccnc2)n1	none
O=C1c2ccccc2-c2onc3ccc(NCCCn4ccnc4)c1c23	MCL1 BIM primary active, Mcl1-Bid inh 60, Mcl-1 Bim block 63 | Bcl-xL conf 181 | MCL1 inh confirm 200
